target: PUM1 PUF domain R4-PFC (Homo sapiens, UniProt Q14671 828-1176, N971P;H972F;Q975C); experiment: yeast three-hybrid, YBZ-1, SC-Leu-His + 0.5 mM 3-AT, 4 days; settings: tags: N-Gal4 AD-HA kept; label: inside an RPR1-promoter hybrid RNA with tandem MS2 sites; ssRNA
Outline: (§1)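 Each repeat of the Pumilio-1 PUF domain was randomized at its three base-contacting residues, and these libraries were co-expressed from a centromeric plasmid with matching RNA elements in strain YBZ-1. After four days on SC-Leu (input) or SC-Leu-His + 0.5 mM 3-AT (selection), the repeat regions were PCR-amplified and Illumina-sequenced. The interaction score compares variant frequency between input and selection as a log change, computed in log2 with a pseudocount of 1 for absent variants.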

Row | Sequence | binding signal
1 | GGCUAGAACUAGUGGAUCCCCCGGCGCCCGGCGGCUCGAGCCCGGGUAAGUGUAAAUAGUCUGCAUGCCGCCGGGCGCCAUGCCUGCAGGUCGACUCUAGAAAACAUG | 7.66 log2 enrichment (interaction score)
2 | GGCUAGAACUAGUGGAUCCCCCGGCGCCCGGCGGCUCGAGCCCGGGUAAGUGUAUAUAGUCUGCAUGCCGCCGGGCGCCAUGCCUGCAGGUCGACUCUAGAAAACAUG | 7.01 log2 enrichment (interaction score)
3 | GGCUAGAACUAGUGGAUCCCCCGGCGCCCGGCGGCUCGAGCCCGGGUAAGUGUACAUAGUCUGCAUGCCGCCGGGCGCCAUGCCUGCAGGUCGACUCUAGAAAACAUG | 5.29 log2 enrichment (interaction score)

target: PUM1 PUF domain R5-RRY (Homo sapiens, UniProt Q14671 828-1176, C1007R;Q1011Y); experiment: as above; settings: tags: N-Gal4 AD-HA kept; label: inside an RPR1-promoter hybrid RNA with tandem MS2 sites; ssRNA
Outline: as §1

Row | Sequence | binding signal
4 | GGCUAGAACUAGUGGAUCCCCCGGCGCCCGGCGGCUCGAGCCCGGGUAAGUGUCAAUAGUCUGCAUGCCGCCGGGCGCCAUGCCUGCAGGUCGACUCUAGAAAACAUG | 4.32 log2 enrichment (interaction score)
5 | GGCUAGAACUAGUGGAUCCCCCGGCGCCCGGCGGCUCGAGCCCGGGUAAGUGUUAAUAGUCUGCAUGCCGCCGGGCGCCAUGCCUGCAGGUCGACUCUAGAAAACAUG | 3.28 log2 enrichment (interaction score)
6 | GGCUAGAACUAGUGGAUCCCCCGGCGCCCGGCGGCUCGAGCCCGGGUAAGUGUAAAUAGUCUGCAUGCCGCCGGGCGCCAUGCCUGCAGGUCGACUCUAGAAAACAUG | 1.18 log2 enrichment (interaction score)

target: PUM1 PUF domain R4-NRG (Homo sapiens, UniProt Q14671 828-1176, H972R;Q975G); experiment: as above; settings: tags: N-Gal4 AD-HA kept; label: inside an RPR1-promoter hybrid RNA with tandem MS2 sites; ssRNA
Outline: as §1

Row | Sequence | binding signal
7 | GGCUAGAACUAGUGGAUCCCCCGGCGCCCGGCGGCUCGAGCCCGGGUAAGUGUAAAUAGUCUGCAUGCCGCCGGGCGCCAUGCCUGCAGGUCGACUCUAGAAAACAUG | 3.35 log2 enrichment (interaction score)
8 | GGCUAGAACUAGUGGAUCCCCCGGCGCCCGGCGGCUCGAGCCCGGGUAAGUGUAUAUAGUCUGCAUGCCGCCGGGCGCCAUGCCUGCAGGUCGACUCUAGAAAACAUG | 2.73 log2 enrichment (interaction score)
9 | GGCUAGAACUAGUGGAUCCCCCGGCGCCCGGCGGCUCGAGCCCGGGUAAGUGUACAUAGUCUGCAUGCCGCCGGGCGCCAUGCCUGCAGGUCGACUCUAGAAAACAUG | 0.43 log2 enrichment (interaction score)

Source: PMC8384837, “Expanding the binding specificity for RNA recognition by a PUF domain”
